# Measurements: PubChem BioAssay (NCATS)
# Records with an inconclusive call do not appear. Calls of active or inactive are those of the source. Unless noted, calls follow the shape of the dose curve; as a rule, active = well fitted curve in the direction sought with a large enough effect; inconclusive = small, poorly fitted or top-dose-only effect, or another doubt; inactive = no such curve, though single readings can be large; an effect the other way counts as inactive or inconclusive.
# Key:
# [1] = molecular target: Glucocorticoid receptor (Homo sapiens) (UniProt P04150); experiment: qHTS assay for small molecule agonists of glucocorticoid receptor signaling (AID 588532; active = well fitted curve in the direction sought with a large enough effect in the signal ratio, with a control signal flat; the % refers to the signal ratio;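 also: 100% = dexamethasone at 0.1 µM and 0% = DMSO only wells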); settings: HeLa MMTV-bla, beta-lactamase ratio, agonist, 18 h; activation: stronger effect = higher value, percent of dexamethasone control, DMSO zero
# Outline: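 MMTV-bla HeLa beta-lactamase reporter cells in 1% charcoal/dextran FBS medium, compounds up to 92 uM for 18 h at 37 C, CCF4 readout; normalized to 0.1 uM dexamethasone (100%), EC50 and efficacy from Hill fits.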
# [2] = molecular target: Peroxisome proliferator-activated receptor delta (Homo sapiens) (UniProt Q03181); experiment: qHTS assay for small molecule agonists of peroxisome proliferator-activated receptor delta signaling (AID 588534; calls by dose curve;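 also: 0% = DMSO basal wells and 100% = positive control agonist at 10 µM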)
# Outline: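 Cell-based beta-lactamase reporter assay run in agonist mode: cells seeded and incubated 5 hrs at 37 C, compounds added and incubated 18 hrs at 37 C. CCF4 dye fluorescence read after 2 hrs at RT; EC50 and efficacy from Hill fits.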
# [3] = molecular target: Peroxisome proliferator-activated receptor gamma (Homo sapiens) (UniProt P37231); experiment: qHTS assay for small molecule agonists of peroxisome proliferator-activated receptor gamma signaling (AID 588536; active = well fitted curve in the direction sought with a large enough effect in the signal ratio, with a control signal flat, not every such curve was filed as active; the % refers to the signal ratio;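 also: 0% = DMSO basal wells and 100% = rosiglitazone at 2 µM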)
# Outline: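 GeneBLAzer PPAR-gamma-UAS-bla HEK293 cells in 1% charcoal/dextran-treated FBS medium were treated 16 h at 37 C with compounds. Beta-lactamase activity was read by CCF4 ratio (460/530 nm). Response was normalized to 2 uM rosiglitazone (100%) and DMSO, then Hill-fitted for EC50 and efficacy.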
# [4] = molecular target: Peroxisome proliferator-activated receptor gamma (Homo sapiens) (UniProt P37231); experiment: qHTS assay for small molecule antagonists of peroxisome proliferator-activated receptor gamma signaling (AID 588537; active = well fitted inhibition curve with a large enough effect in the signal ratio, with a control signal flat, not every such curve was filed as active; the % refers to the signal ratio;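 also: reporter cells co-stimulated with 50 nM rosiglitazone agonist during compound treatment; % of control where 0% means no effect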)
# Outline: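 Step one: plate 3000 HEK293 UAS-bla cells per well in medium with 1% stripped serum and hold 6-6.5 h at 37 C. Step two: add compound and 50 nM agonist for 16 h. Step three: CCF4 loading, fluorescence read.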
# [5] = molecular target: Vitamin D3 receptor (Homo sapiens) (UniProt P11473); experiment: qHTS assay for small molecule antagonists of vitamin D receptor signaling (AID 588541; calls by dose curve;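 also: receptor activated by calcitriol during compound treatment; series mostly up to about 77 µM; % is scaled to controls: 0 for no effect and ±100 for the full control effect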)
# Outline: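 VDR-UAS-bla HEK293T cells in 2% charcoal-stripped FBS were stimulated with 1-alpha,25-dihydroxyvitamin D3 (3 nM final) plus compound for 16 h at 37 C. The beta-lactamase CCF4 readout was normalized to 50 nM agonist and DMSO, and Hill fits gave IC50.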
# [6] = molecular target: Vitamin D3 receptor (Homo sapiens) (UniProt P11473); experiment: qHTS assay for small molecule agonists of vitamin D receptor signaling (AID 588543; calls by dose curve;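 also: 0% = DMSO basal and 100% = reference agonist control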)
# Outline: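 VDR-UAS-bla HEK293T cells, 2000/well, 2% charcoal-stripped FBS; compound titration 16 h at 37 C; CCF4 beta-lactamase ratio read. Normalized to 50 nM 1-alpha,25-dihydroxyvitamin D3 (100%) and DMSO; Hill fit gives EC50, efficacy.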
# [7] = molecular target: Retinoic acid receptor RXR-alpha (Homo sapiens) (UniProt P19793); experiment: qHTS assay for small molecule agonists of retinoid X receptor alpha signaling (AID 588544; calls by dose curve;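 also: 0% = DMSO basal wells and 100% = reference agonist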)
# [8] = molecular target: Thyroid hormone receptor beta (Homo sapiens) (UniProt P10828); experiment: qHTS assay for small molecule agonists of thyroid hormone receptor beta signaling (AID 588545; calls by dose curve;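 also: 0% = DMSO only and 100% = 10 nM T3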)
# Outline: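 Stimulation of a TR-driven beta-lactamase reporter was quantified in GripTite HEK 293 cells. Compound series ran for 18 hrs; curves were normalized to T3 and DMSO controls and fitted to yield EC50.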
# [9] = qHTS assay for small molecule antagonists of retinoid X receptor alpha signaling (AID 588546; active = well fitted inhibition curve with a large enough effect in the signal ratio, with a control signal flat, not every such curve was filed as active; the % refers to the signal ratio; also: potency is read from the fitted curve at half-maximal effect;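 as to max response: cells stimulated with 9-cis-retinoic acid as agonist; % is scaled to controls: 0 for no effect and ±100 for the full control effect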); settings: HEK293T RXRa-UAS-bla, beta-lactamase ratio, antagonist mode; measured here: W530 green channel, cytotoxicity proxy
# Outline: (§1)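 Beta-lactamase reporter inhibition, read as CCF4 fluorescence ratio (ex 405, em 460/530 nm) after 2 h at RT. HEK293T UAS-bla cells, 2500/well, were stimulated with 9-cis-RA at 500 or 100 nM final alongside test compound for 18 h at 37 C.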
# [10] = molecular target: Retinoic acid receptor RXR-alpha (Homo sapiens) (UniProt P19793); experiment: as above; settings: HEK293T RXRa-UAS-bla, beta-lactamase ratio, antagonist mode
# Outline: as §1
# [11] = qHTS assay for small molecule activators of the p53 signaling pathway (AID 651743; active = well fitted activation curve with a large enough effect in the signal ratio, not every such curve was filed as active; the % refers to the signal ratio; also: potency is read from the fitted curve at half-maximal effect; as to activation: series mostly up to about 92 µM; % of control where 0% means no effect); settings: HCT-116 p53RE-bla, beta-lactamase FRET ratio, 16 h; activation: stronger effect = higher value
# Outline: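 HCT-116 p53RE-bla, 4,000 cells/well; 5 h settle; cpd/DMSO 16 h, 37 C; LiveBLAzer B/G 2 h RT; fluorescence intensity.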
# [12] = qHTS assay for environmental chemicals that activate the Aryl hydrocarbon Receptor (AhR) signaling pathway (AID 651777); settings: 1A2-DRE human hepatoma cells, luciferase, 24 h; activation: stronger effect = higher value; also: % of control where 0% means no effect; nearly all actives have a fitted effect of over 15% in size
# Outline: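 1A2-DRE human hepatoma reporter line; 1,200 cells/well; cmpd or DMSO 24 h, 37 C/5% CO2; One-Glo 30 min RT; luciferase lum.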
# [13] = molecular target: Peroxisome proliferator-activated receptor alpha (Homo sapiens) (UniProt Q07869); experiment: qHTS assay for small molecule agonists of the peroxisome proliferator-activated receptor alpha (PPARalpha) signaling pathway (AID 651778); settings: PathHunter PPARalpha complementation, chemiluminescence, 6 h; max response: stronger effect = higher value; also: % of control where 0% means no effect
# Outline: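 Enzyme-fragment complementation assay in which ligand-bound PPARalpha translocates and forms an active enzyme that generates chemiluminescence. Cells were plated overnight, exposed to compound for 6 hr at 37 C, and then given detection reagent for 60 min at room temperature.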
# [14] = qHTS assay for small molecule agonists of the antioxidant response element (ARE) signaling pathway measured by Nrf2-dependant transcriptional activity (AID 720636; active = well fitted curve in the direction sought with a large enough effect in the repeat runs; an effect the other way counts as inactive or inconclusive;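 also: HepG2 cells with an ARE-driven luciferase reporter; % of control where 0% means no effect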)
# Outline: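 Cells: ARE-luc HepG2 with Nrf2-responsive luciferase. Medium contained 1% dialyzed FBS. Compound exposure lasted 16 hr at 37 C and 5% CO2, followed by ONE-Glo luciferase detection.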
# [15] = qHTS assay for small molecule agonists of the antioxidant response element (ARE) signaling pathway measured by Nrf2-dependant transcriptional activity - cell viability counter screen (AID 720653; active = well fitted curve in the direction sought with a large enough effect in the repeat runs; an effect the other way counts as inactive or inconclusive; also: % is scaled to controls: 0 for no effect and ±100 for the full control effect); settings: ARE-bla HepG2 viability, CellTiter-Glo ATP luminescence, 16 h; max response: stronger effect = lower value
# Outline: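 ARE-bla HepG2 cells treated with compounds for 16 h at 37C; this counter screen measures viability as intracellular ATP by CellTiter-Glo luminescence after 30 min at room temperature.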
# [16] = qHTS assay for cell viability of HEK293 cells (AID 743288); settings: ATP luminescence (CellTiter-Glo), 18 h; max response: stronger effect = lower value; also: % is scaled to controls: 0 for no effect and ±100 for the full control effect; nearly all actives have a fitted effect of over 50% in size
# Outline: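 Parental HEK293 cells, 2,000 per well, preincubated at least 5 h at 37 C, then exposed to compounds in DMSO for 18 h at 37 C. Viability by CellTiter-Glo ATP luminescence after 30 min at room temperature.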
# [17] = qHTS assay for cell viability of the p53RE-bla HCT-116 cell line (AID 743292); also: % is scaled to controls: 0 for no effect and ±100 for the full control effect; nearly all actives have a fitted effect of over 55% in size
# Outline: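 HCT-116 p53RE-bla cells seeded 4,000/well; 5 h at 37 C; compound (DMSO) added; 16 h at 37 C; CellTiter-Glo added, 30 min RT; luminescence read.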
# [18] = molecular target: Nuclear receptor subfamily 1 group I member 2 (Rattus norvegicus) (UniProt Q9R1A7); experiment: qHTS assay for small molecule activators of the rat pregnane X receptor (rPXR) signaling pathway (AID 651751; call rule not given here; also: 0% is about no effect); settings: rPXR reporter cells, luciferase (One-Glo), 24 h
# [19] = qHTS assay for small molecule antagonists of peroxisome proliferator-activated receptor delta signaling (AID 588535; active = well fitted inhibition curve with a large enough effect in the signal ratio, with a control signal flat, not every such curve was filed as active; the % refers to the signal ratio;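 as to max response: cells co-treated with a PPAR-delta agonist as stimulator during compound exposure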); settings: HEK293T PPARd-UAS-bla, beta-lactamase FRET ratio, 18 h; 460 nm channel
# Outline: (§2)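 Cells were seeded at 4000 per well in assay medium containing 2% charcoal/dextran FBS and held 5 hrs at 37 C. Compounds were then added for 18 hrs. CCF4 substrate was applied for 2 hrs at room temperature before fluorescence reading.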
# [20] = molecular target: Peroxisome proliferator-activated receptor delta (Homo sapiens) (UniProt Q03181); experiment: as above
# Outline: as §2
# Peroxisome proliferator-activated receptor delta (Homo sapiens), sequence (Q03181 whole entry, looked up): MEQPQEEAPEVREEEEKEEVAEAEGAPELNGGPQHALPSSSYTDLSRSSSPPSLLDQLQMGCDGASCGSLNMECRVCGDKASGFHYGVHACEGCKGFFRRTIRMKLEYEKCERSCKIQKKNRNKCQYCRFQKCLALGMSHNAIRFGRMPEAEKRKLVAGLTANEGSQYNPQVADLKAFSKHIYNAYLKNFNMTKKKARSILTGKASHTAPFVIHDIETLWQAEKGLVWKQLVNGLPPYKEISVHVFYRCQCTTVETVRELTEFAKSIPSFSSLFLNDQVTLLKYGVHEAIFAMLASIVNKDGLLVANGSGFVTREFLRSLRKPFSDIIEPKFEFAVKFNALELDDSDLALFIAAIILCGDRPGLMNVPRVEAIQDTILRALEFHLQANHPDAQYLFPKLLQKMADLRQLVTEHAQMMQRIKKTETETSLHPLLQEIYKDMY
# Thyroid hormone receptor beta (Homo sapiens), sequence (P10828 whole entry, looked up): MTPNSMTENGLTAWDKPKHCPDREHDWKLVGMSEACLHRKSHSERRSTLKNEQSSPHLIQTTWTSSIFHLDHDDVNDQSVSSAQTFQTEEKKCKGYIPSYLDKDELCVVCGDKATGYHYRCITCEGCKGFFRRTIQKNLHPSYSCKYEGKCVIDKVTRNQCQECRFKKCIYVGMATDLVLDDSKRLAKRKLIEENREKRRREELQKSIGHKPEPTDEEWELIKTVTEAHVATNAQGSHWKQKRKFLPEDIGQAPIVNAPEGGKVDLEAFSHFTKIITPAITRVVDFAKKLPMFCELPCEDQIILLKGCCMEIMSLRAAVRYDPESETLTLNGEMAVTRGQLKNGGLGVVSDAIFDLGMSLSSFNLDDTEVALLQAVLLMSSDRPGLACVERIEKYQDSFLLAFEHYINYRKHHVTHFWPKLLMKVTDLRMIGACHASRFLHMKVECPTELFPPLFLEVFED
# Peroxisome proliferator-activated receptor alpha (Homo sapiens), sequence (Q07869 whole entry, looked up, the tested form may be a part): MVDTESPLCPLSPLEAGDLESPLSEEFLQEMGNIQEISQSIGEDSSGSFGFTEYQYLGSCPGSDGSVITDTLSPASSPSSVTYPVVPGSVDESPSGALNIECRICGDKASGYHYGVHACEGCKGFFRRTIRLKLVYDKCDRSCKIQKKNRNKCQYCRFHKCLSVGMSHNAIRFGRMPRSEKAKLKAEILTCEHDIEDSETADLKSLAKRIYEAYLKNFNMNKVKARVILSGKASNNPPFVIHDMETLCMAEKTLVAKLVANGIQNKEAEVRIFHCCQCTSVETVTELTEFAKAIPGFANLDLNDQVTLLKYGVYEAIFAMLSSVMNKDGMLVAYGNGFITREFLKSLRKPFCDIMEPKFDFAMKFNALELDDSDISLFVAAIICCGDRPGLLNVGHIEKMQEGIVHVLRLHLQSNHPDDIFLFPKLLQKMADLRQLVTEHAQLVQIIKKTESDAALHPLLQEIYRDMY
# Vitamin D3 receptor (Homo sapiens), sequence (P11473 whole entry, looked up): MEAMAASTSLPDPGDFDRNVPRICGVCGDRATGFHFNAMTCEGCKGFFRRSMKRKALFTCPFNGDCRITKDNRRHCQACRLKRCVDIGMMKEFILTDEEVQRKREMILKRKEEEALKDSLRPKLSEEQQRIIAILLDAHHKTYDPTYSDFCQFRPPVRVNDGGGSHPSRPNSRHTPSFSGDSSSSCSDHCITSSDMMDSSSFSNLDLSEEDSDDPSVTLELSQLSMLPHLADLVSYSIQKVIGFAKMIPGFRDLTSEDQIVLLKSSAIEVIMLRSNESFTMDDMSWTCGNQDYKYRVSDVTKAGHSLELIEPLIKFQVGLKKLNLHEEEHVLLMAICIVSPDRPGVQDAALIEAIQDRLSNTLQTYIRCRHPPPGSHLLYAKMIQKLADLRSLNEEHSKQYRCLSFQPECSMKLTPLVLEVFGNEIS
# Nuclear receptor subfamily 1 group I member 2 (Rattus norvegicus), sequence (Q9R1A7 whole entry, looked up): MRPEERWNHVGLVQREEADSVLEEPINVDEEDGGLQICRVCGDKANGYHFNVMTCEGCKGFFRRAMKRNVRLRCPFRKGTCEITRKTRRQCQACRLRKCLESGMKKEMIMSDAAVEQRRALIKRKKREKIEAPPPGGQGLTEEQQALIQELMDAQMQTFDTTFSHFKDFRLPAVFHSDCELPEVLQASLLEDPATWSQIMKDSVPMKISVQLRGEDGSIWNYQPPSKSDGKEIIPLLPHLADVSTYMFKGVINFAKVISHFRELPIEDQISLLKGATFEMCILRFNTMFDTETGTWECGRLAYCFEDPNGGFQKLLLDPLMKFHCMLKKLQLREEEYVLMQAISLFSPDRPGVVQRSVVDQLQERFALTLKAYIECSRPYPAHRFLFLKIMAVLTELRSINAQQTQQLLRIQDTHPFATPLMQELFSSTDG
# Retinoic acid receptor RXR-alpha (Homo sapiens), sequence (P19793 whole entry, looked up): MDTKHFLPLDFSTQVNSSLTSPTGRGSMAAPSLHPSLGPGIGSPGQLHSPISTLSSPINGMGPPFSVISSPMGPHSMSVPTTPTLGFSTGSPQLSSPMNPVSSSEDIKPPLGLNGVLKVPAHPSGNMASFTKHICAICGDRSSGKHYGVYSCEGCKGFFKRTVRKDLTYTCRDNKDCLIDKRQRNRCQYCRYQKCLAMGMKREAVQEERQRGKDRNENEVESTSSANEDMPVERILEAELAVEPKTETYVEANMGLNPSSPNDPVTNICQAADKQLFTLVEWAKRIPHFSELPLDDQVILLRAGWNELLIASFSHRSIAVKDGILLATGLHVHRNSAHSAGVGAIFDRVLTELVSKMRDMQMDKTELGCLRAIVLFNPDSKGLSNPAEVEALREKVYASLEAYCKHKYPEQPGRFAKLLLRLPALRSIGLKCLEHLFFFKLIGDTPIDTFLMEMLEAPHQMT
# Peroxisome proliferator-activated receptor gamma (Homo sapiens), sequence (P37231 whole entry, looked up): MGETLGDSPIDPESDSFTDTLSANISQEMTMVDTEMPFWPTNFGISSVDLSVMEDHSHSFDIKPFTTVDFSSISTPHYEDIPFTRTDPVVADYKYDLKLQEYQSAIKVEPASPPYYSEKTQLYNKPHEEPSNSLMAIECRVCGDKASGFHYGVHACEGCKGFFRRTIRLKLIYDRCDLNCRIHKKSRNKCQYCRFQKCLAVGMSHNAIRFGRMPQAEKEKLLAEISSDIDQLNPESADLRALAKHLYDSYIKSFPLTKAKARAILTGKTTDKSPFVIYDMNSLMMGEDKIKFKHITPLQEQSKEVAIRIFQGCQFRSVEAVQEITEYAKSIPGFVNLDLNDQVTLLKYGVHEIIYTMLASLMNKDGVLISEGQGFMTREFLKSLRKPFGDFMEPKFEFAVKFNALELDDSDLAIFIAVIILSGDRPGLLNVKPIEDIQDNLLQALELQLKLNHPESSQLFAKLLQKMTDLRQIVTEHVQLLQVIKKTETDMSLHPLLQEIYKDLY
# Glucocorticoid receptor (Homo sapiens), sequence (P04150 whole entry, looked up): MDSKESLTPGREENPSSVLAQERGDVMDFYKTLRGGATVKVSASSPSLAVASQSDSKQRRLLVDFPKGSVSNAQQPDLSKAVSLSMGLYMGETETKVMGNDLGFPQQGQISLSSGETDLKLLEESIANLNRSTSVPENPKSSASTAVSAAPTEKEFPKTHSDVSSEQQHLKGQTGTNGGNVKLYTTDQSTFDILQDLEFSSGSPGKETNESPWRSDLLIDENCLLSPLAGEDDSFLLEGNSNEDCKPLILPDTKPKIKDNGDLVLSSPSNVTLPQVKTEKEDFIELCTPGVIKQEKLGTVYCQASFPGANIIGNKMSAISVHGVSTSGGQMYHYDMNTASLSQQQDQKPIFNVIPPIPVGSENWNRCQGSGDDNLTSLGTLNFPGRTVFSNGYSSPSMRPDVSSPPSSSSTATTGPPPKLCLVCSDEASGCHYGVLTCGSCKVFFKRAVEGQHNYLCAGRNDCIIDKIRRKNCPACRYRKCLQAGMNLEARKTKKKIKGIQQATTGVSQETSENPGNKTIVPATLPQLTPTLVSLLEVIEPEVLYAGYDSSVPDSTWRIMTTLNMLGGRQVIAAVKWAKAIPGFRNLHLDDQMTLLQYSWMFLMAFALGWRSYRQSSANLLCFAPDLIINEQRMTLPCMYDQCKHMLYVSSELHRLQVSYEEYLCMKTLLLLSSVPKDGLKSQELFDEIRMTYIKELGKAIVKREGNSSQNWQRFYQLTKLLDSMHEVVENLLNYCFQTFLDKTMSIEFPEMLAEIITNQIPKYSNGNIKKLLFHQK
compound,measurement,setting,value
CC1(C)CC/C(=C\c2ccc(Cl)cc2)C1(O)Cn1cncn1 (centres undefined),activation,[1],-0.523% (inactive)
same,outcome,[2],inactive
same,Potency,[3],inactive
same,Potency,[4],inactive
same,Potency,[5],inactive
same,outcome,[6],inactive
same,Potency,[7],inactive
same,Potency,[8],inactive
same,max response,[9],5.05%
same,max response,[10],-37.6% (inactive)
same,activation,[11],-1.43% (inactive)
same,activation,[12],7.02% (inactive)
same,max response,[13],0.489% (inactive)
same,Potency,[14],inactive
same,max response,[15],-5.93% (inactive)
same,max response,[16],-11.5% (inactive)
same,Potency,[17],inactive
same,max response,[18],12.5% (inactive)
CCOc1nc(C(Cl)(Cl)Cl)ns1,outcome,[2],inactive
same,max response,[19],-34.9%
same,Potency,[20],inactive
same,Potency,[3],inactive
same,Potency,[4],inactive
same,Potency,[5],inactive
same,outcome,[6],inactive
same,Potency,[7],inactive
same,Potency,[8],inactive
same,max response,[9],-10.8%
same,max response,[10],3.55% (inactive)
same,activation,[11],-0.297% (inactive)
same,activation,[12],7.64% (inactive)
same,max response,[13],-0.167% (inactive)
same,max response,[15],-1.82% (inactive)
same,max response,[16],-11.1% (inactive)
same,Potency,[17],inactive
CNC(=O)O/N=C/C(C)(C)S(C)(=O)=O,Potency,[3],inactive
same,Potency,[7],inactive
same,Potency,[8],inactive
same,max response,[9],-10.7%
same,max response,[10],0.762% (inactive)
same,activation,[11],-2.46% (inactive)
same,activation,[12],-0.939% (inactive)
same,max response,[13],-0.004% (inactive)
same,Potency,[14],inactive
same,max response,[15],1.38% (inactive)
same,max response,[16],0.485% (inactive)
same,Potency,[17],inactive
same,max response,[18],1.26% (inactive)
C#CCN1C(=O)COc2cc(F)c(N3C(=O)C4=C(CCCC4)C3=O)cc21,activation,[1],-6.94% (inactive)
same,Potency,[3],inactive
same,Potency,[5],inactive
same,outcome,[6],inactive
same,Potency,[7],inactive
same,Potency,[8],inactive
same,max response,[9],5.82%
same,max response,[10],-8.58% (inactive)
same,activation,[12],0.764% (inactive)
same,max response,[13],-2.95% (inactive)
same,Potency,[14],inactive
same,max response,[15],-24.6% (inactive)
same,max response,[16],-11.7% (inactive)
same,Potency,[17],inactive
same,max response,[18],6.57% (inactive)
CC(C)(C)[C@@H](O)/C(=C\c1ccc(Cl)cc1Cl)n1cncn1,outcome,[2],inactive
same,Potency,[8],inactive
same,max response,[9],18.6%
same,Potency,[10],44.7 µM (active)
same,activation,[11],-3.2% (inactive)
same,Potency,[14],inactive
same,max response,[15],6.93% (inactive)
same,Potency,[17],inactive
CO/N=C(/C(=O)OC)c1ccccc1COc1ccccc1C,activation,[1],-0.293% (inactive)
same,outcome,[6],inactive
same,Potency,[7],inactive
same,Potency,[8],inactive
same,Potency,[11],25.1 µM (active)
same,activation,[12],13.1% (inactive)
same,max response,[13],5.1% (inactive)
same,Potency,[14],inactive
same,max response,[15],-19.8% (inactive)
same,max response,[16],-26.1% (inactive)
same,Potency,[17],inactive
CCOP(=S)(OCC)SCn1c(=O)oc2cc(Cl)ccc21,activation,[1],0.851% (inactive)
same,Potency,[3],inactive
same,Potency,[5],inactive
same,Potency,[8],inactive
same,max response,[13],-0.132% (inactive)
same,max response,[15],-8.7% (inactive)
same,max response,[16],-28.2% (inactive)
same,Potency,[17],inactive
CCCCNC(=O)OCC#CI,outcome,[2],inactive
same,Potency,[4],inactive
same,Potency,[8],inactive
same,max response,[9],2.86%
same,max response,[10],-22.6% (inactive)
same,activation,[11],-1.36% (inactive)
same,max response,[13],-2.4% (inactive)
same,Potency,[14],inactive
same,Potency,[17],inactive
